# WT yeast gro inh: growth inhibition of WT strain, primary screen, mitochondrial fusion inhibitor project, WT and mutant strains, chemical genetic. mitochondrial fusion phenotypic screen. inhibition, % at 10 µM. 190,000 compounds, 2.1% hits; in the data active = inhibition above about 58%; tested in S. cerevisiae
# L major viab: Leishmania major promastigote growth inhibition, primary screen | Leishmania major promastigotes, resazurin fluorescence viability | inhibition, % at 10 µM | 200,000 compounds, 9% hits | AID 1063, 2008; in the data active = inhibition above about 50%;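 also: promastigotes grown with compound for 44 hours at 28 °C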
# CHOP inh: inhibitors of CHOP promoter induction, primary screen, cell-based, unfolded protein response, luciferase reporter; CHO-K1 CHOP-promoter luciferase, tunicamycin-induced, 15-18 h; inhibition, % at 10 µM; 220,000 compounds, 3.8% hits;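 active = compounds that reduced the stress-induced luciferase reporter signal by more than about 70% of percent inhibition, limit read from the data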;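 also: 0% = tunicamycin plus vehicle and 100% = wells without tunicamycin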
# Arbovirus inh: antivirals against arbovirus infection, primary screen, cell-based, full library, 10K replicate subset; arbovirus infection cell-based antiviral screen; inhibition, % at 10 µM; 200,000 compounds, 0.37% hits; in the data active = inhibition above about 30%
# * hit, by the source's call; . = no result shown. Most compounds without a hit are left out; they make up all but 12% or so of the library.
SMILES,WT yeast gro inh,L major viab,CHOP inh,Arbovirus inh
Cc1ccccc1OCC(=O)Nc1ccccc1N1CCOCC1,17,3,36,-3
Cc1cc(C)c2c(CC(=O)Nc3nccs3)coc2c1,-21,-4,82*,-2
Cc1ccc(-n2c(C)cc(/C=C3/C(=N)N4C(c5ccccc5)=CSC4=NC3=O)c2C)cc1,10,5,27,0
COC(=O)c1[nH]c2cccc(OC)c2c1NC(=O)C(C)N1CCC(C)CC1 (stereo not drawn),.,2,4,-4
CCOC(=O)c1c(C)oc2c1c(C(c1ccccc1)N1CCOCC1)c(O)c1ccccc12 (stereo not drawn),67*,36,-23,-37
Cc1cccc(-c2nnc(SCC(=O)N3c4ccccc4CCc4ccccc43)n2C)c1,1,91*,-4,-4
O=C1NC(=S)N/C1=C/c1ccc(-c2c(Br)cc([N+](=O)[O-])cc2Br)o1,36,19,32,-25
O=C(c1cccc(Cl)c1)c1nn(-c2ccccc2)c(=O)cc1C(F)(F)F,55,35,85*,-48
CC(Oc1ccc(Cl)cc1)c1ccc(C#N)c(=O)[nH]1 (stereo not drawn),0,-7,5,6
CCN(CC)c1ccc(S(=O)(=O)N(CC)CC)cc1NC(=O)C1CCCC1,14,61*,24,6
C=C/C(C)=C/[C@@]1(C)SC(=O)C(C)=C1O,.,.,-6,.
CCOC(=O)c1c(-c2cccs2)csc1NC(=O)CN1CCOCC1,15,4,72*,-1
Cc1cc(C)c(S(=O)(=O)Nc2ccnc(-c3cccnc3)n2)c(C)c1,-4,-10,-10,24
CCCc1cc(-c2n[nH]c(C)c2-c2ccc(C(=O)OCC)o2)c(O)cc1O,9,36,71*,-4
O=C(N/N=C1/CC(c2ccccc2)Oc2ccccc21)C1CC1 (stereo not drawn),-1,44,93*,-7
O=C(Nc1ccc(S(=O)(=O)Nc2ccccn2)cc1)C(F)(F)F,-11,0,0,4
Cc1onc(-c2ccc(Cl)cc2Cl)c1-c1csc(N/N=C/c2ccccc2Cl)n1,.,.,-10,.
CC1CCCCC1NC(=S)Nc1ccc(Cl)cc1Cl (stereo not drawn),4,24,-14,-3
O=C(NCCc1ccc(Cl)cc1)C1CCC(CNc2nc(=S)[nH]c3ccccc23)CC1 (stereo not drawn),-6,2,87*,-8
O=C1/C(=C\c2ccsc2)N2CCC1CC2,.,.,-17,.
Cc1ccccc1C1=NC(C(F)(F)F)(C(F)(F)F)c2c(n(C)c(=O)n(C)c2=O)N1,-4,-1,-1,1
COc1ccc(NC(=S)N2CCN(Cc3ccc(C)cc3)CC2)cc1,-4,62*,2,1
O=C(CNS(=O)(=O)c1c(Cl)cccc1Cl)OCc1csc(-c2ccccc2)n1,20,57*,35,5
CC1=Nc2cccc([N+](=O)[O-])c2NC(=O)C1,-2,-6,-4,3
Cc1nc2ccccc2c(=O)n1/N=C/c1ccc([N+](=O)[O-])o1,.,.,-295,.
SMILES,WT yeast gro inh,L major viab,CHOP inh,Arbovirus inh
Cc1ccnc(N(C(=O)Nc2ccccc2)C2=NCC(C)(C)S2)c1,.,.,4,.
C/C=C\C=C/C(=O)Nc1cccc(C2=NOC3(C2)C[C@H](C(N)=O)N(C(=O)Cc2ccc([N+](=O)[O-])cc2)C3)c1 (stereo partly drawn),.,.,-4,.
COc1cccc(-c2cc3nc(-c4ccccc4)cc(N4CCC5(CC4)OCCO5)n3n2)c1,36,63*,-21,-7
O=C(Nc1cccc2c1CCCC2)c1ccncc1,-2,-6,13,0
N#C/C(=C/c1cn(-c2ccccc2)nc1-c1cccc(OCc2ccccc2)c1)C(=O)NCCCn1ccnc1,12,100*,2,-38
O=C(CC(C(=O)O)c1ccccc1)Nc1cccc2ccccc12 (stereo not drawn),-12,-4,23,2
N#Cc1nc(Cc2cccc3ccccc23)oc1NCCN1CCCCC1,-19,65*,8,-14
COc1ccc(C2(C(=O)NC3CCCCC3)CCOCC2)cc1OC,13,6,-8,6
Cc1cccc(Nc2nc3c(s2)CCCC3)c1,16,62*,2,9
O=C(Nc1ccc2snnc2c1)Nc1cccc2ccccc12,89*,100*,56,-5
COC(=O)C1=C(N)Oc2cc(C)n(CC3CCCO3)c(=O)c2C1c1ccc(Cl)c(Cl)c1 (stereo not drawn),38,29,85*,-6
CCOc1cc(/C=N/O)ccc1OCc1ccc([N+](=O)[O-])cc1,-2,58*,5,2
Cc1ccc(OCCn2c(C3CC(=O)N(Cc4ccccc4)C3)nc3ccccc32)cc1 (stereo not drawn),9,92*,54,-39
Oc1ccc(/C=N/NC(=S)NCCN2CCOCC2)c(O)c1,-9,96*,27,1
CNC(=S)Nc1cccc(Cl)c1C,-10,-4,7,1
CCOCC(=O)N1CCN(c2ccc([N+](=O)[O-])cc2)CC1,-14,6,6,8
Cc1cccc(C)c1OCC(=O)N/N=C/c1ccc2c(c1)OCO2,18,-3,12,-18
Cc1sc(NC(=O)c2sc3nc4c(C)cccc4cc3c2N)c(C#N)c1C,15,56*,65,-14
C=CCN1C(=O)CS/C1=N\N=C\c1cccc([N+](=O)[O-])c1,-10,22,7,-7
CCN(CC)S(=O)(=O)c1ccc(N2CCCC2)c(NC(=O)Cc2ccc(OC)cc2)c1,4,-2,11,-5
O=C(NC(=S)NNC(=O)[C@H]1C[C@@H]1c1ccccc1)c1cccc(F)c1,.,.,18,.
N#Cc1c(-c2ccccc2)c(-c2ccccc2)n(Cc2ccco2)c1NC(=O)c1cccs1,-20,62*,30,6
Cc1[nH]c2c(C)cccc2c1CCNC(=O)c1ccc2c(c1[N+](=O)[O-])C(=O)c1ccccc1C2=O,-17,100*,-1,-12
CN1CCN(Cc2c(O)ccc3c(-c4ccccc4)cc(=O)oc23)CC1,-9,80*,16,8
Cc1c(NC(=O)c2ccc3c(c2)OCO3)cccc1-c1nc2ccccc2o1,20,24,-8,2
SMILES,WT yeast gro inh,L major viab,CHOP inh,Arbovirus inh
COc1cc(Cl)c(C)cc1NC(=O)CSc1ccc(C)cc1,17,-2,74*,3
CC(C)CNC(=O)NC(=O)COC(=O)c1cccc(NS(=O)(=O)c2ccc(F)c(F)c2)c1,12,0,24,19
Cc1ccc(-n2c(SCC(=O)N3CCOCC3)nnc2-c2ccncc2)cc1C,.,.,-9,.
COc1cccc(Nc2ncnc3ccccc23)c1,0,62*,7,4
Clc1ncnc2scc(C3COc4ccccc4O3)c12 (stereo not drawn),-20,71*,-4,2
CC(C)(C)c1ccc(CNc2ccc([N+](=O)[O-])cn2)cc1,80*,8,87*,21
O=C(CSc1ccc(C(F)(F)F)cc1[N+](=O)[O-])Nc1ccc2ccccc2c1,1,2,43,-7
Cn1cc([N+](=O)[O-])c(C(=O)n2cccn2)n1,.,.,1,.
O=C(NC(=S)NCC1CCCO1)c1ccc(Br)o1 (stereo not drawn),11,-3,-35,1

# From PubChem
